Shown are actives, neighbours in structure and some others; about 2.2% of the full set was active somewhere.
BaF3 parental: parental Ba/F3 cell viability inhibition, counter-screen for JAK2V617F inhibitor project, murine pro-B, CellTiter-Glo luminescence. CellTiter-Glo ATP luminescence. inhibition, % at 5.6 µM. actives 1.1% (n = 220,000);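 active = inhibition above a per-campaign cutoff, the mean inhibition of all tested compounds plus 3 SD, cut at about 27% in these data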;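 also: 0% = DMSO wells and 100% = JAK Inhibitor I control wells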
APP transl inh: inhibitors of APP translation via 5'UTR reporter, primary screen, APP 5'UTR luciferase, SH-SY5Y cells; inhibition, % at 2 µM; actives 0.82% (n = 190,000); AID 1285, 2008; SH-SY5Y APP 5'UTR-luciferase reporter, luminescence;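 active = inhibition above a set limit, derived from the sample mean plus 3 SD, cut at about 45% in these data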
IEC-6 tox: cytotoxicity in IEC-6 intestinal epithelial cells, primary screen, cytotoxicity control for KLF5 inhibitor project, cell-based, luminescence; IEC-6 cytotoxicity, luminescence viability; inhibition, % at 5 µM; actives 0.78% (n = 290,000); AID 1825, 2009; in the data active = inhibition above about 22%;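 also: 0% = plate median of test compound wells and 100% = cytotoxic reference compound wells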
KLF5 inhibitor: KLF5 expression inhibitors, primary screen, DLD-1 cells, luminescence. AID 1700, 2009. inhibition, % at 5 µM. DLD-1 KLF5 promoter-luciferase reporter. actives 0.23% (n = 290,000);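 active = inhibition above a per-plate limit of that plate's mean compound inhibition plus 3 SD, cut at about 60% in these data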;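 also: 0% = DMSO wells and 100% = LY294002 at 200 µM; higher means less KLF5 promoter-driven luciferase light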
Ba/F3 V617F tox: reduced viability of JAK2V617F-dependent Ba/F3 cells, primary screen, JAK2V617F inhibitor project, cell-based, Ba/F3 EpoR-JAK2V617F, luminescence | ATP luminescence | inhibition, % at 5.6 µM | actives 1.1% (n = 220,000);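 active = inhibition above the campaign mean plus 3 SD over all tested compounds, cut at about 24% in these data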;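 also: cytokine-independent growth of Ba/F3 cells driven by EpoR plus mutant JAK2; 0% = DMSO-treated cells and 100% = JAK inhibitor I control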
aSyn UTR inh: MLPCN primary screen, SNCA 5' untranslated region | alpha-synuclein 5'UTR reporter, inhibitor activity | inhibition, % (tested at 7.5 µM) | actives 0.82% (n = 300,000); in the data active = inhibition above about 60%;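 also: H4 neuroglioblastoma cells stably carrying SNCA 5'UTR luciferase fusion; 0% = DMSO wells and 100% = positive control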
* = called active by the depositor; / = no result given.

SMILES	BaF3 parental	APP transl inh	IEC-6 tox	KLF5 inhibitor	Ba/F3 V617F tox	aSyn UTR inh
O=C(NC(=O)N1CCCCCC1)c1ccccc1	/	/	2	-34	/	0
O=C(CCNC(=O)Cn1ccc2ccccc2c1=O)NCc1ccccn1	4	2	6	-24	0	-9
Fc1ccc(-n2nnc(-c3cnc4ccccc4c3)n2)cc1	-1	-98	7	-72	1	94*
CC1CCCN(c2ccc([N+](=O)[O-])cc2C(=O)c2ccccc2)C1 (configuration not stated)	79*	94*	45*	42	77*	84*
Clc1nnc(Cl)c2c1ncn2Cc1ccccc1	/	/	0	-21	/	-22
CCc1ccc(OCCCOc2ccc(C=O)cc2)cc1	102*	8	-5	-48	1	4
Cc1ccc(C(OCC(C)(C)C[N+](C)(C)C)c2ccccc2)cc1 (configuration not stated)	58*	10	-1	-51	27*	-1
S=c1sc2c(Cl)ncnc2n1-c1ccccc1	0	65*	7	-26	0	93*
O=C1NCC(=O)N2CCC[C@@H]12	/	/	/	/	/	20
CN(CC(=O)Nc1ccccc1C(F)(F)F)C(=O)Cn1c(=O)oc2ccccc21	/	/	/	/	/	-1
CCN1CCN(CCCN(Cc2ccco2)C(=S)Nc2ccc(C)c(Cl)c2)CC1	32*	3	1	-4	37*	16
N/C(=N\O)c1cn(Cc2ccccc2Cl)c2ccccc12	/	/	10	-26	/	8
COc1ccc(-n2cnnc2SCC(=O)c2cc(C)n(Cc3cccs3)c2C)cc1	7	1	-2	-16	2	-3
Cc1nc(SCC(=O)Nc2cccc(Cl)c2)n[nH]1	5	-4	2	-9	1	-6
CCCCCNC1=CC(=O)CC(c2ccccc2)C1 (configuration not stated)	5	8	3	-38	0	-12
CN1CCN(NC(=O)C2CC2)CC1	6	-14	1	-17	5	-25
S=C(Nc1ccc(Cl)cc1)N(CCCN1CCOCC1)Cc1ccco1	32*	14	-5	-13	37*	10
COc1cccc(-c2cc(=O)c3cc(NC(=O)c4ccc(Cl)cc4)ccc3[nH]2)c1	10	78*	4	-10	1	-68
CCN1CCN(C(=O)CN(CC)S(=O)(=O)c2ccc3ccccc3c2)CC1	/	/	9	9	/	-9
CCN(CCNCC(O)COc1ccccc1C(C)C)c1cccc(C)c1 (configuration not stated)	/	/	-1	-18	/	4
CC(=O)Nc1ccc(S(=O)(=O)N2c3ccccc3C(C)=CC2(C)C)cc1	64*	89*	88*	93*	64*	121*
O=[N+]([O-])c1ccc(C[n+]2ccc(Cc3ccccc3)cc2)cc1	37*	-43	-1	-18	13	13
COc1ccc(CCNC(=O)C2CC(=O)N(C3CCCCC3)C2)cc1OC (configuration not stated)	/	/	-1	-12	/	-2
CCOc1ncccc1C(=O)N1CCN(C(=O)c2ccccc2)CC1	0	-5	-4	-28	-6	-10
Cc1c(C(C)C)c(=O)n(-c2ccc(S(=O)(=O)NC3CCCCC3)cc2)n1C	41*	12	5	-4	37*	14
SMILES	BaF3 parental	APP transl inh	IEC-6 tox	KLF5 inhibitor	Ba/F3 V617F tox	aSyn UTR inh
CCCCSc1nc(C)cc(SCC(=O)N/N=C/c2cccc(OC)c2O)n1	9	43	0	24	2	81*
Cc1ccc(NC2=NCC(=O)N2C2CCCC2)c(C)c1	4	8	2	-6	2	9
O=C(CSc1nnc(CNC(=O)c2c(F)cccc2Cl)o1)NCCc1ccccc1	/	/	5	-19	/	5
COc1cccc(/C=C2\SC(=S)N(c3cccnc3)C2=O)c1OC	-3	-17	12	-23	1	31
Cc1cccc2c1Sc1ccc(Cl)cc1CC2N1CCNCC1 (configuration not stated)	/	/	/	/	/	104*
CCCNC(=O)NS(=O)(=O)c1ccc(Cl)cc1	5	-14	0	-13	-3	-22
Oc1c(N=NC(=S)Nc2ccccc2F)c2ccccc2n1Cc1ccc(Cl)cc1	6	23	-3	-18	1	70*
O=C(N=Nc1c(O)[nH]c2ccc(Br)cc12)c1cc(-c2cccs2)nc2ccccc12	4	28	6	-11	0	81*
CCN(CC)CCN(C(=O)c1cc2c(ccc3ccccc32)oc1=O)c1nc2cc3c(cc2s1)OCCO3	/	/	-8	-84	/	78*
C=CCc1cc(Cl)ccc1OCCNCCCOC	92*	0	-6	-26	4	24
CC(C)(C)c1ccc(C(=O)NCC(=O)N2CCCCCC2)cc1	/	/	-1	-41	/	-31
O=C1c2ccccc2C(=O)C1c1nccc2ccccc12	4	-100	1	-22	1	99*
COc1cccc(/C=N/NC(=O)C(=O)Nc2ccccc2OC(F)(F)C(F)F)c1O	0	33	2	13	-3	71*
COc1ccccc1N1CCN(Cc2ccc(O)c3ncccc23)CC1	37*	90*	1	10	42*	77*
Cc1cc(C)c(S(=O)(=O)Nc2ccc(C(=O)O)cc2)cc1S(=O)(=O)Nc1ccc(C(=O)O)cc1	/	/	/	/	/	-21
CN(C)c1cc[n+](CC(=O)N2CCCc3ccccc32)cc1	63*	2	2	-20	52*	-5
O=C(CCl)N(c1ccccc1)C1CCCCC1	3	1	4	-20	9	110*
COc1ccc2[nH]c(C)c(CCN(Cc3cccs3)C(=S)Nc3ccc(F)cc3)c2c1	50*	8	1	-9	46*	-10
O=C(NCC1CCN(c2ccc(S(=O)(=O)N3CCOCC3)cc2)CC1)Nc1ccccc1F	/	/	3	-20	/	15
O=S(=O)(c1ccc(Cl)c(NC(=S)Nc2cccc(O)c2)c1)N1CCOCC1	3	6	-2	-33	0	-5
O=C(Nc1ccccc1N1CCCCC1)c1ccc(-c2ccc(Cl)cc2)o1	-2	84*	-1	0	-2	99*
CC(=O)N(Cc1cccnc1)Cc1cc2ccc(C)cc2[nH]c1=O	95*	10	2	-14	-3	4
O=C(CNC(=O)c1ccc(Br)o1)Nc1cccc(S(=O)(=O)N2CCOCC2)c1	/	/	/	/	/	-7
COc1ccc(-c2nc3ccccc3n2Cc2ccc(C)cc2)cc1	6	-5	7	-18	2	-47

Assay outcomes deposited in PubChem by several laboratories.
